According to ChEMBL document CHEMBL3988442, “University of Dundee, Small-Polar-MMV Screening Library” (2021):
For some of these results: Potency and affinity values are given separately.

Columns and labels:
Parameters in all cases: scale not given: direction of the effect not stated beside the values
[1] = biological target: Protein translocase subunit SecA (Escherichia coli (strain K12)) (UniProt P10408); test: Assay to Identify E. coli SecA ATPase Inhibitors; format: functional; details: 30 µM
[2] = biological target: T1, Ubiquitin-activating enzyme e1, putative (Leishmania donovani (strain BPK282A1)) (UniProt E9BSI1); test: Leishmania donovani Ubiquitin Activating Enzyme (LdE1); format: functional; details: 30 µM
T1 sequence (whole entry): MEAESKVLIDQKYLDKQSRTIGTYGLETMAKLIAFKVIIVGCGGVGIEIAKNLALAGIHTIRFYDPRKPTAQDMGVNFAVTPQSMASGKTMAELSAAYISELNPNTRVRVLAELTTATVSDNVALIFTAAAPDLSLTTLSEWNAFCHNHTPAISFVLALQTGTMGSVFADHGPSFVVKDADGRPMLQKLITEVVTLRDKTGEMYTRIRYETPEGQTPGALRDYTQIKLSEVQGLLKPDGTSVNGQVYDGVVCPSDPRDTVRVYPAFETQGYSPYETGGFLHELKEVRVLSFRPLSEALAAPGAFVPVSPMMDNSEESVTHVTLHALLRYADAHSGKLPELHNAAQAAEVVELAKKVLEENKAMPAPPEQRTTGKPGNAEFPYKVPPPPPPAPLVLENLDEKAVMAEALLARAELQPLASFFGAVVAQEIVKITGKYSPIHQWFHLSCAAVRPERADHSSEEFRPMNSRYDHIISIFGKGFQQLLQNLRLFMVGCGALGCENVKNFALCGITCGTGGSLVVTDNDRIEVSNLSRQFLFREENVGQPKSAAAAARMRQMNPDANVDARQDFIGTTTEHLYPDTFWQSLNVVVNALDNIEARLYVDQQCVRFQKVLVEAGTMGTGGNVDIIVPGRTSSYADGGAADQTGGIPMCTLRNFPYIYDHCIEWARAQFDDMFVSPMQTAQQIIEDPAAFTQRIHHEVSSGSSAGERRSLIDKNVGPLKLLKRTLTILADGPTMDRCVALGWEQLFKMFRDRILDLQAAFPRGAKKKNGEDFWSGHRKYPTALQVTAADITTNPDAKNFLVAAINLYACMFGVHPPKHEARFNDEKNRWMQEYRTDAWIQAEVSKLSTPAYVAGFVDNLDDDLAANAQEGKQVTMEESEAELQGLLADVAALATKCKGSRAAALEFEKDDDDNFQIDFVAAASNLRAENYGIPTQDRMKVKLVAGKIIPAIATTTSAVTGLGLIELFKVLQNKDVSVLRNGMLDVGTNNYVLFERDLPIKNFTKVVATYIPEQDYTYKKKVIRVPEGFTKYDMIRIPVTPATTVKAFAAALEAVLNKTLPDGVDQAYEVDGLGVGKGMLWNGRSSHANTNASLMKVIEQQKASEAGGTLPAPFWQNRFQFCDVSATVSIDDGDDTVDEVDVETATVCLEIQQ

[3] = biological target: T2, Aspartate--tRNA(Asp/Asn) ligase (Mycobacterium tuberculosis (strain ATCC 25618 / H37Rv)) (UniProt P9WFW3); test: Assay for Asp RNA synthetase-1 from Mycobacterium tuberculosis; format: functional; details: 30 µM; also: in the data most compounds retested in dose-response had high values
T2 sequence (whole entry): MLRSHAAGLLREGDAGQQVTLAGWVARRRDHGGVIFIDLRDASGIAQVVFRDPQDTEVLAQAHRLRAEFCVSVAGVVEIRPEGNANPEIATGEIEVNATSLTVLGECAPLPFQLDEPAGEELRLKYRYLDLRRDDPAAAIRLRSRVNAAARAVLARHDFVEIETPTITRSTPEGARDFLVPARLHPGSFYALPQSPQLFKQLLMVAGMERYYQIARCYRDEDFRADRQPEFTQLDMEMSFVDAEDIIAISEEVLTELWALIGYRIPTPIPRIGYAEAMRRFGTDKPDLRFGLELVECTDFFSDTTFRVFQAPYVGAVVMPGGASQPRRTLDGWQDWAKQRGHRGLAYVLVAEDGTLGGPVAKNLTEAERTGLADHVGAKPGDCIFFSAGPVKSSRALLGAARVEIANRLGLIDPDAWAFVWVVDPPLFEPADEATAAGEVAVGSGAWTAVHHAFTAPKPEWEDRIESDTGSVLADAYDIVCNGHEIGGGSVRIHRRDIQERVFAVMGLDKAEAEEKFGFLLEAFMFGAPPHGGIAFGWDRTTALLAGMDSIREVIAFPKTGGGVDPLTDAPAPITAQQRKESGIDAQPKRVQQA

[4] = biological target: AMP-activated protein kinase, AMPK (Homo sapiens) (UniProt P54646+O43741+P54619+Q9UGJ0+Q9Y478+Q13131+Q9UGI9); test: AMP-dependent Kinase enzyme assay. An in vitro enzyme assay that detects ADP turnover that is directly proportional to AMPK activity. This uses naive AMPK that is activated during the assay with MK-8722; format: functional; details: 30 µM
[5] = biological target: Sialic acid-binding Ig-like lectin 9 (Homo sapiens) (UniProt Q9Y336); test: Hs-Siglec9 ALPHAscreen SOP 20170721; details: 10 µM
Trypanosoma cruzi = test: Trypanosoma cruzi phosphomannomutase and mannose-1-phosphate guanylyltransferase assay; format: functional; details: 10 µM
[6] = biological target: T3, Arginase-2, mitochondrial (Homo sapiens) (UniProt P78540); test: in vitro enzyme assay to detect the production of urea directly proportional to the activity of Arginase II; format: functional; details: 33.3 µM; also: in the data most compounds retested in dose-response had high values
T3 sequence (whole entry): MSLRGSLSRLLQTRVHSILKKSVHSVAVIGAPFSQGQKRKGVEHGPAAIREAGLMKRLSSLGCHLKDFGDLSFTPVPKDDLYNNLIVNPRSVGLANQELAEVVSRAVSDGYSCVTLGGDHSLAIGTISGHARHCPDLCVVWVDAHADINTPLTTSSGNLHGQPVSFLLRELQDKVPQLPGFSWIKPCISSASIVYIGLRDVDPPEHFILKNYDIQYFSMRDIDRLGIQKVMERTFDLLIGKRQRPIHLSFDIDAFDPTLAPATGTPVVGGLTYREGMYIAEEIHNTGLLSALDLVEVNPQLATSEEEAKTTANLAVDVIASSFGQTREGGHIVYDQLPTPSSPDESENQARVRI

[7] = biological target: T4, Proteasome subunit beta (Trypanosoma cruzi) (UniProt O96673); test: Trypanosoma cruzi proteasome chymotrypsin-like activity (TcProtChymo) assay.; also: in the data most compounds retested in dose-response had high values; format: functional; details: 9.37 µM
T4 sequence (whole entry): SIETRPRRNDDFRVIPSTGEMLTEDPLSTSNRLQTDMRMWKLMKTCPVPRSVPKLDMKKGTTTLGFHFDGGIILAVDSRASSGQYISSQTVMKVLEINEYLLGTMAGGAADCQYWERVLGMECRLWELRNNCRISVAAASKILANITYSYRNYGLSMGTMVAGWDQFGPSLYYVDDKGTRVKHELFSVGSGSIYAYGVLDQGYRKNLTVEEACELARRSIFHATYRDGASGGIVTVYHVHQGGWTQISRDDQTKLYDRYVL

Homo sapiens = organism: Homo sapiens; test: To identify inhibition of the IFN signalling (Jak-Stat) pathway via expression of an eGFP reporter gene under the control of an IFN-stimulated response element (ISRE) containing MxA promoter.; format: functional; details: 30 µM
[8] = biological target: Shiga toxin 2 (Escherichia coli O157:H7) (UniProt P09385+P09386); test: E. coli 0.157:H7 Shiga Toxin SOP - stx2 screening assay; format: functional; details: 30 µM
[9] = biological target: T5, Tyrosyl-tRNA synthetase, putative (Trypanosoma cruzi (strain CL Brener)) (UniProt Q4DSP6); test: Trypanosoma cruzi tyrosyl tRNA synthetase (TcYRS) _High Tyrosine SOP; format: functional; details: 30 µM; also: in the data most compounds retested in dose-response had high values
T5 sequence (whole entry): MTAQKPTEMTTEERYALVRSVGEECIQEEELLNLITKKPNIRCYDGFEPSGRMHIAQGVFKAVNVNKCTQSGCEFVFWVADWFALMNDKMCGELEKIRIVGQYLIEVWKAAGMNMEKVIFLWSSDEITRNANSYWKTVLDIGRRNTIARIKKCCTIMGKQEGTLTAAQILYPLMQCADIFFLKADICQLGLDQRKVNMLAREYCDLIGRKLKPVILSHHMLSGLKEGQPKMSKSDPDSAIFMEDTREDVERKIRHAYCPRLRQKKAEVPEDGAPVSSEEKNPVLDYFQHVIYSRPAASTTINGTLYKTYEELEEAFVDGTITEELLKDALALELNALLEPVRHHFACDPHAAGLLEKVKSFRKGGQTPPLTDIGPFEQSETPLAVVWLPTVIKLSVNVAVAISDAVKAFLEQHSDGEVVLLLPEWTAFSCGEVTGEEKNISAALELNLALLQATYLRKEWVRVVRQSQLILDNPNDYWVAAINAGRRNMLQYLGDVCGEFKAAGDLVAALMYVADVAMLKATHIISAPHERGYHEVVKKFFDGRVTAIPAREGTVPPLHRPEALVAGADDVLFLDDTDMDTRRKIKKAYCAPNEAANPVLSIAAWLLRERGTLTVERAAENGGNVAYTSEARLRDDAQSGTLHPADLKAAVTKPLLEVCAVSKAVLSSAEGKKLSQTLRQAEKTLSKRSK

[10] = biological target: T5, Tyrosyl-tRNA synthetase, putative (Trypanosoma cruzi (strain CL Brener)); test: Trypanosoma cruzi tyrosyl tRNA synthetase (TcYRS) SOP; format: functional; details: 30 µM
[11] = biological target: Chromo domain-containing protein 1 (Saccharomyces cerevisiae (strain ATCC 204508 / S288c) (Baker's yeast)) (UniProt P32657); test: ScCHD-1 Enzyme Inhibition Assay; format: functional; details: 30 µM; also: in the data most compounds retested in dose-response had high values
Chain of Chromo domain-containing protein 1 (Saccharomyces cerevisiae (strain ATCC 204508 / S288c) (Baker's yeast)) (P32657 whole entry, the tested form may be a part): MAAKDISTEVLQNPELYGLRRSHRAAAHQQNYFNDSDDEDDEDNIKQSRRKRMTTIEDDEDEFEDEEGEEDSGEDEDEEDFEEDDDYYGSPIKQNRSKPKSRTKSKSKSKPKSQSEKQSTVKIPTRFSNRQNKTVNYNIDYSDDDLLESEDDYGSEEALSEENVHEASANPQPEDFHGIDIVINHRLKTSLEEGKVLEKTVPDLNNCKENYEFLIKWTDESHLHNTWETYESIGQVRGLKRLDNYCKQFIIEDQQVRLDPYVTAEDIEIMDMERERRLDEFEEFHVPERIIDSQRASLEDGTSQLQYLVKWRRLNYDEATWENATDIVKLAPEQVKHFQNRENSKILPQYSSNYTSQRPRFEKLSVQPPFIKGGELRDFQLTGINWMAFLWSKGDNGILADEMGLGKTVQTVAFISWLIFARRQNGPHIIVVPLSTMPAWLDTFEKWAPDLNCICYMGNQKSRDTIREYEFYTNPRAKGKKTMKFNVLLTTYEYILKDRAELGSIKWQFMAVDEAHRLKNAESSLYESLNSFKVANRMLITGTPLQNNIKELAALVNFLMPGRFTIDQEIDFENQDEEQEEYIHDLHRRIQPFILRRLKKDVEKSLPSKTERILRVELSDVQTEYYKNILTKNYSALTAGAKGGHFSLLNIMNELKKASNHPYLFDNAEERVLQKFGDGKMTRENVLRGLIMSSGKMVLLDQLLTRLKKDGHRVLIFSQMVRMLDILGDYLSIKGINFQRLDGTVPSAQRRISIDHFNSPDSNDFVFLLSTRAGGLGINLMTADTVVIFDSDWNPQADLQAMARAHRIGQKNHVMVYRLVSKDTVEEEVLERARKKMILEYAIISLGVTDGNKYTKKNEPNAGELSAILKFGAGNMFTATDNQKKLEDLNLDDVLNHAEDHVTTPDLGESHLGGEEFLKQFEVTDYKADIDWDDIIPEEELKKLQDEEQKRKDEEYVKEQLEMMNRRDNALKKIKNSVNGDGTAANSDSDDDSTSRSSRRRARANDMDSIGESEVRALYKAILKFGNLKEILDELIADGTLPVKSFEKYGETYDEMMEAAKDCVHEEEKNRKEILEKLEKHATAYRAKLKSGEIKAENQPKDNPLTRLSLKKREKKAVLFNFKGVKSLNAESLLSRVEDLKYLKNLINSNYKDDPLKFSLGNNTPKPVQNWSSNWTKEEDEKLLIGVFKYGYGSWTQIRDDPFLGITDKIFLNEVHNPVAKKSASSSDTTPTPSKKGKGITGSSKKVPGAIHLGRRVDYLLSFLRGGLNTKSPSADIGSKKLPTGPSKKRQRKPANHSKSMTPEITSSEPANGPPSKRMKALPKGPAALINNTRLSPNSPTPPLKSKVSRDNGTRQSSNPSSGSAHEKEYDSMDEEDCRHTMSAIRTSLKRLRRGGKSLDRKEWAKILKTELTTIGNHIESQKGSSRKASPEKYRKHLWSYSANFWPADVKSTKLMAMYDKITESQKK

Chain of Protein translocase subunit SecA (Escherichia coli (strain K12)) (P10408 whole entry): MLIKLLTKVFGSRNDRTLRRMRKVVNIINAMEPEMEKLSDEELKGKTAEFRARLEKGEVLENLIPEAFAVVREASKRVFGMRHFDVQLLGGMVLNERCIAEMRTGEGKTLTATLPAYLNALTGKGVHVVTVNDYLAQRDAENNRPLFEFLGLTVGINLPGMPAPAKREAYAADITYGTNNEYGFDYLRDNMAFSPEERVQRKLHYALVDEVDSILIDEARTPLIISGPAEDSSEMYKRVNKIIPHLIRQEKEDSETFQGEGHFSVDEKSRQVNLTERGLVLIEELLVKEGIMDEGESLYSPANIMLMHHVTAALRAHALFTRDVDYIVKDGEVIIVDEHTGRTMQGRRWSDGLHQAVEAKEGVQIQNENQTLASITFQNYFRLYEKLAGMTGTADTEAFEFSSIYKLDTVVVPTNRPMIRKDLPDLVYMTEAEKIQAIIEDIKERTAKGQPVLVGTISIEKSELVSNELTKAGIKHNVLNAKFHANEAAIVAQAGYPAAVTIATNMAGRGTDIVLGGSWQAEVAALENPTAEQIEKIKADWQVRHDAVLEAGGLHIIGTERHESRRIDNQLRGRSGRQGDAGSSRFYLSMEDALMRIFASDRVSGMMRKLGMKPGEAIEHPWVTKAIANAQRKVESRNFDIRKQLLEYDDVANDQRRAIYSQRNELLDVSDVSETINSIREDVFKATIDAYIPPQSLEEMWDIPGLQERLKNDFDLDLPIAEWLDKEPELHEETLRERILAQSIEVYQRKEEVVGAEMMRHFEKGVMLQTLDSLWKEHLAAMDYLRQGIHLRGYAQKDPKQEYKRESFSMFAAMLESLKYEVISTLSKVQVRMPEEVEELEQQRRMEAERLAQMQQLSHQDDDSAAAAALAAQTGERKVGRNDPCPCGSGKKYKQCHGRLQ
Chain of Sialic acid-binding Ig-like lectin 9 (Homo sapiens) (Q9Y336 whole entry): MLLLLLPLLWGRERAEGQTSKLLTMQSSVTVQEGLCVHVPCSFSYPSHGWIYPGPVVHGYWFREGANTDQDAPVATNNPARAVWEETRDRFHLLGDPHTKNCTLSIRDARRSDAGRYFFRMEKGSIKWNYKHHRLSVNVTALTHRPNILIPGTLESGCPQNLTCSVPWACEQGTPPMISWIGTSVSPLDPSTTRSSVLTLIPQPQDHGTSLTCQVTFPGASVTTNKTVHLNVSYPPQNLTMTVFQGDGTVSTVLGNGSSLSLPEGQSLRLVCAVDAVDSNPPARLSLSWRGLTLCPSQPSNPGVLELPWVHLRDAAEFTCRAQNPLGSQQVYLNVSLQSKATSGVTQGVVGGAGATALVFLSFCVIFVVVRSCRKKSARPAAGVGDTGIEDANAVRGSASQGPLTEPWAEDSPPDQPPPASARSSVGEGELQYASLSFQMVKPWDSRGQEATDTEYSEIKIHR

Row | SMILES | Percent Effect [1] [%] | Percent Effect [2] [%] | Percent Effect [3] [%] | Percent Effect [4] [%] | Percent Effect [5] [%] | Percent Effect (Trypanosoma cruzi) [%] | Percent Effect [6] [%] | Percent Effect [7] [%] | Percent Effect (Homo sapiens) [%] | Percent Effect [8] [%] | Percent Effect [9] [%] | Percent Effect [10] [%] | Percent Effect [11] [%]
1 | O=C(c1cnn2c1OCCC2)N1CCC2(CC1)OCCO2 | -0.752 | 2.6 | -2.99 | 3.51 | 6.26 | -6.02 | -1.94 | 7.49 | 14.6 | 4.26 | 6.35 | 11.5 | -7.54
2 | COc1ncccc1CN1C[C@@H]2COC[C@]2(COCC2CC2)C1 | -2.06 | 1.33 | 0.116 | 0.466 | 5.34 | -9.23 | 24.5 | 14.4 | 2.6 | -25.1 | 6.35 | 2.56 | -9.86
3 | CN1CCC2(COCc3cnc(N4CCOCC4)nc32)C1 (stereo not given) | -1.86 | -1.33 | -1.51 | 5.52 | 4.35 | -1.18 | -0.528 | 5.36 | -2.62 | -6.09 | 0 | -5.13 | -1.41
4 | O=C1CSC(c2cccs2)c2cnn(C3CCCC3)c2N1 (stereo not given) | -5.94 | -12 | 7.29 | 3.55 | 10.9 | 3.73 | -35.7 | 8.5 | 24 | 28.5 | 4.23 | 20.5 | 66.9
5 | O=C1N(c2cncnc2)CCC12CCCN(Cc1ccccn1)C2 (stereo not given) | -4 | 5.2 | 3.89 | 3.31 | 8.64 | -1.28 | 2.76 | 2.5 | -1.38 | -38.2 | 4.3 | 8.64 | 0.251
6 | O=C(NC[C@]12COC[C@H]1CN(Cc1cccnc1)C2)c1ccno1 | 0.292 | 13.3 | 0.956 | 8.36 | -8.01 | -4.13 | -0.233 | 2.73 | -4.47 | -10.4 | 9.57 | 19.2 | -7.79
7 | Cc1cc(CC(=O)N2CCN(CC3CC3)[C@@H]3CS(=O)(=O)C[C@@H]32)ccc1F | -1.82 | 6.94 | 3.29 | 35.7 | -0.65 | 0.0972 | 3.53 | 7.02 | -1.41 | 1.5 | 7.37 | -15.4 | -3.03
8 | O=C(c1ccnnc1)N1C[C@@H]2OCCN(CCN3CCCC3)[C@@H]2C1 | 3.18 | 0 | 0.474 | -5.06 | 4.92 | -2.64 | -1.59 | 12.7 | -3.96 | -4.98 | 6.49 | 2.56 | 6.02
9 | c1cncc(COC[C@H]2CC[C@H]3[C@H](CCN3Cc3cccs3)O2)c1 | -1.85 | 13.3 | 6.9 | 3.86 | 2.88 | -0.197 | 3.5 | 22.8 | 3.65 | -13.6 | 7.45 | 14.1 | -5.4
10 | Cc1noc(C)c1CN1CC[C@H]2C[C@@H](c3nccs3)O[C@@H]2C1 | -4.73 | 5.41 | 3.41 | 3.53 | 1.06 | 0.88 | 0.319 | 18.1 | 4.79 | 11.3 | 1.08 | 7.69 | -0.345
